Assay results published in PubChem BioAssay (NCATS).
Inconclusive results are not listed. The source made the active and inactive calls. Unless noted, the call rests on the fitted dose curve; in most records, active means well fitted curve in the direction sought with a large enough effect; inconclusive means small, poorly fitted or top-dose-only effect, or another doubt; inactive means no such curve, though single readings can be large; an effect the other way counts as inactive or inconclusive.

What was measured:
[1] = Cell Viability - BJ (AID 421; calls by dose curve;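 further: potency means the concentration at half of the fitted maximal effect; cells exposed to compound for 40 hours at 37 °C before readout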); settings: BJ fibroblast viability, qHTS
How it was run: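 Quantitative HTS: ATP depletion in BJ cells after 40 hr compound exposure in complete culture medium, detected with CellTiter-Glo; AC50 from standard Hill fits.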

[2] = Cell Viability - Hek293 (AID 427;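 active means compounds whose dose-response curve shows a full or clear partial loss of cell viability, called from curve shape rather than a numeric limit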;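 further: potency means the concentration at half of the fitted maximal effect; cells exposed to compound for 40 hours at 37 °C before reading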); settings: qHTS
How it was run: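 AC50 values derive from Hill-modelled concentration-response of ATP-based luminescence, normalized between DMSO-only and 100 uM tamoxifen controls. Cells were exposed in complete culture medium for 40 hr at 37 °C before detection.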

[3] = Cell Viability - HepG2 (AID 433; calls by dose curve;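 further: potency means the concentration at half of the fitted maximal effect; cells exposed to compound for 40 hours; potency for ATP loss meaning cytotoxicity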); settings: qHTS
How it was run: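 HepG2 cells, 1500 per well, treated 40 hr at 37 °C in complete medium; viability from intracellular ATP by CellTiter-Glo luminescence. Normalized to DMSO and 100 uM tamoxifen; AC50 from Hill fit of qHTS concentration-response.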

[4] = Cell Viability - MRC5 (AID 434; calls by dose curve;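 further: potency means the concentration at half of the fitted maximal effect; cells exposed to compound for 40 hours at 37 °C; potency reflects cytotoxicity seen as loss of intracellular ATP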); settings: MRC5 lung fibroblast viability, qHTS
How it was run: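 qHTS cytotoxicity in human lung fibroblast MRC5 cells; 40 hr treatment, 37 °C; cellular ATP by luciferase luminescence; DMSO = 0%, 100 uM tamoxifen = 100% inhibition; Hill-fit AC50.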

[5] = target: Mitogen-activated protein kinase 10 (Mus musculus) (UniProt Q61831); experiment: JNK3 AlphaScreen Assay (AID 530; active means well fitted curve in either direction with a large enough effect, not every such curve was filed as active;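 further: kinase came from lysate of stimulated human HepG2 cells; signal reports phosphorylation of biotinylated GST-cJun 1-79 at Ser73 with 10 µM ATP; on the % scale 0 is the no-effect control and ±100 the full control effect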)
How it was run: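 Room-temperature AlphaScreen kinase assay; pre-activated HepG2 lysate as JNK3 source, biotin-GST-cJun(1-79) substrate, 10 uM ATP, compound 15 min preincubation.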

[6] = Cell Viability - NIH 3T3 (AID 541); settings: NIH 3T3 cell viability, qHTS; at 92.2 µM (top of the series);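 further: cells exposed to compound for 40 hours; plate controls were DMSO alone for no effect and tamoxifen positive control for full effect; nearly all actives have a fitted effect of over 25% in size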
How it was run: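 AC50 values reflect concentration-dependent loss of intracellular ATP in NIH 3T3 cells after 40 hr treatment in complete culture medium, quantified by luciferase-based luminescence.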

[7] = Cell Viability - Mesenchymal (AID 546);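 further: cells exposed to compound for 40 hours before reading; 0% = DMSO only and -100% = 100 µM tamoxifen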
How it was run: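 AC50 values reflect the drop in intracellular ATP in a human kidney mesenchymal line derived from normal glomeruli. Treatment lasts 40 hr at 37 °C in complete medium, and the signal comes from CellTiter-Glo luminescence.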

[8] = Cellular Toxicity (caspase-3) HepG2 (AID 654);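 further: cells exposed to compound for 16 hours before reading; 0% = DMSO alone and 100% = caspase signal from 100 µM tamoxifen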
How it was run: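 qHTS, HepG2, 1500 cells/well, complete medium; cpd 16 h 37 °C; Caspase-Glo 3/7, 20 min RT; lum. Norm: DMSO vs 100 uM tamoxifen; AC50 Hill fit.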

[9] = Cellular Toxicity (caspase-3) Jurkat (AID 655);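 further: cells exposed to compound for 16 h at 37 °C before reading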
How it was run: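 Jurkat cells (5000/well) in complete medium exposed 16 h at 37 C; caspase-3/7 activity read by Caspase-Glo luminescence after 20 min at room temperature. Normalized to DMSO and 100 uM tamoxifen; AC50 from Hill fits.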

[10] = Cellular Toxicity (caspase-3) HUV-EC-C (AID 656);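 further: 0% = DMSO basal and 100% = 100 µM tamoxifen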
How it was run: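 HUV-EC-C cells (1000/well) in complete medium, compound-treated 16 h at 37 °C; caspase-3/7 activity read by Caspase-Glo 3/7 luminescence. Normalized to DMSO (basal) and 100 uM tamoxifen (100%); AC50 from Hill-equation concentration-response fits.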

[11] = Cellular Toxicity (caspase-3) SHSY5Y (AID 657)
How it was run: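 SH-SY5Y human neuroblastoma cells, 1500/well, exposed to compound for 16 hours at 37 °C in complete medium. Caspase-3/7 activity read by Caspase-Glo luminescence after 1 hr at room temperature, normalized to DMSO and 10 uM staurosporine; AC50 from Hill fit.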

[12] = Cellular Toxicity (caspase-3) BJ (AID 658);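 further: 0% = DMSO basal and 100% = 10 µM staurosporine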
How it was run: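 Readout: Caspase-Glo 3/7 luminescence increase in BJ cells after 16 hr treatment at 37 °C. Staurosporine and tamoxifen served as positive controls; AC50 values came from Hill modelling of data normalized to DMSO and 10 uM staurosporine.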

[13] = Cellular Toxicity (caspase-3) MRC-5 (AID 659);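 further: 0% = DMSO basal and 100% = 10 µM staurosporine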
How it was run: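 Concentration-dependent caspase 3/7 activation is measured in human normal lung fibroblasts (MRC-5) following 16-hour treatment. AC50 values come from standard Hill-equation modeling of luminescence normalized to DMSO and 10 uM staurosporine.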

[14] = Cellular Toxicity (caspase-3) SK-N-SH (AID 661);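 further: 0% = DMSO basal and 100% = 10 µM staurosporine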
How it was run: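 Caspase 3/7 activation is measured as a luminescence increase from aminoluciferin released by substrate cleavage in SK-N-SH cells after 16 hr compound treatment; values are AC50 from concentration-response curves.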

[15] = Cellular Toxicity (caspase-3) H-4-II-E (AID 663);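 further: 0% = DMSO basal and 100% = 100 µM tamoxifen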
How it was run: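 Apoptosis induction is scored as increased luminescence from caspase 3/7 substrate cleavage in rat hepatoma H-4-II-E cells exposed to compound for 16 hr. Activity is scaled between DMSO and 100 uM tamoxifen.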

[16] = Cellular Toxicity (caspase-3) Hek293 (AID 664);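 further: cells exposed to compound for 16 h at 37 °C before readout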
How it was run: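 Activation of caspase-3/7 is measured as increased luminescence from cleaved peptide-aminoluciferin substrate in HEK293 cells treated 16 hours at 37 °C. AC50 values come from Hill-equation fits of concentration-response data.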

[17] = Cellular Toxicity (caspase-3) N2a (AID 665);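 further: compound exposure lasted 16 h at 37 °C before readout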
How it was run: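 Plated mouse neuroblastoma N2a cells received titrated compounds for 16 h in complete medium. Caspase activity was then detected with a peptide-aminoluciferin luminescent reagent.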

[18] = Cellular Toxicity (caspase-3) NIH 3T3 (AID 666);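 further: caspase signal read after 16 h compound exposure; 0% = DMSO basal and 100% = 100 µM tamoxifen stimulation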
How it was run: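 Concentration-response qHTS in NIH 3T3 mouse fibroblasts scores caspase-3/7 activation as rising luminescence after 16 hr compound exposure. Signals are scaled between DMSO-only and 100 uM tamoxifen.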

[19] = Cellular Toxicity (caspase-3) Renal Proximal Tubule (AID 667);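 further: cells exposed to compound for 16 hours at 37 °C before detection; 0% = DMSO basal and 100% = 10 µM staurosporine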
How it was run: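 Freshly isolated primary rat kidney proximal tubule cells, 1000/well, treated 16 hr at 37 °C, then Caspase-Glo 3/7 luminescence after 1 hr. Normalized to DMSO and 10 uM staurosporine; AC50 from Hill fit.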

[20] = target: Cytochrome P450 3A4 (Homo sapiens) (UniProt P08684); experiment: qHTS Assay for Activators of Cytochrome P450 3A4 (AID 885); further: nearly all actives have a fitted effect of over 65% in size
Cytochrome P450 3A4 (Homo sapiens), sequence (P08684 whole entry, looked up): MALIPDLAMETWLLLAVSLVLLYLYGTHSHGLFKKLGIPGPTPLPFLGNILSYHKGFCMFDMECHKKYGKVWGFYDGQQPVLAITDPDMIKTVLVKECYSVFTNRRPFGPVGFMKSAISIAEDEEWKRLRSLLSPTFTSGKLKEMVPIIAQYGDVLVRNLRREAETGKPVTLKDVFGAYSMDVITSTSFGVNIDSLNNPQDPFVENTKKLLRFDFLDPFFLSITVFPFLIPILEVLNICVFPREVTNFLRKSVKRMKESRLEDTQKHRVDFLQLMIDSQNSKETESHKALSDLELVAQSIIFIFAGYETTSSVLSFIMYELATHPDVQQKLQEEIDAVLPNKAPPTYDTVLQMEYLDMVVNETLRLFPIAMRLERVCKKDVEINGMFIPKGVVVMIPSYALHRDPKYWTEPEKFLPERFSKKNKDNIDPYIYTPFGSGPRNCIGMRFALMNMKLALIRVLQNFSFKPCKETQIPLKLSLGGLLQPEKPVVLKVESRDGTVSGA
How it was run: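 Quantitative HTS format: compounds preincubated with 20nM human CYP3A4 and Luciferin-PPXE substrate at KM, reaction started by NADPH regeneration, stopped after 60 min, luciferase luminescence read 20 min later.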

[21] = Cell Viability - LYMP2-001 (AID 921);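 further: 0% = DMSO only and full inhibition = tetraoctylammonium bromide control wells; nearly all actives have a fitted effect of over 70% in size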
How it was run: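 Human lymphoblastoid LYMP2-001 cells, 2500 per well, in complete medium, treated 24 h at 37 C. Viability from cellular ATP by CellTiter-Glo luminescence; AC50 from Hill-equation fits of qHTS concentration-response.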

[22] = MultiTox-Fluor Cytotoxicity Assay - LYMP1-001 - Dead Cells (AID 946);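 further: 0% = DMSO and 100% = tetraoctylammonium bromide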
How it was run: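 In this qHTS, 15 uM tetraoctylammonium bromide defined 100% and DMSO defined basal activity. Lymphoblastoid cells (LYMP1-001, 2500 per well) received compound for 16 hr at 37 C before a fluorogenic dead-cell substrate readout at 485/520 nm.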

[23] = MultiTox-Fluor Cytotoxicity Assay - LYMP1-001 - Live Cells (AID 947);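 further: 0% = DMSO only and full inhibition = tetraoctylammonium bromide control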
[24] = Cell Viability - LYMP1-002 - Assay at 16 hr (AID 948);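 further: 0% = DMSO alone and full effect = 92 µM tetraoctylammonium bromide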
How it was run: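 LYMP1-002 human lymphoblastoid cells, 2500/well, were treated with compounds for 16 hr at 37 C in complete medium. Viability was read as intracellular ATP by CellTiter-Glo luminescence, and AC50 was derived from a Hill fit to concentration-response data.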

[25] = MultiTox-Fluor Cytotoxicity Assay - LYMP1-002 - Live Cells (AID 955); further: on the % scale 0 is the no-effect control and ±100 the full control effect
How it was run: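 Cytotoxicity in the human lymphoblastoid line LYMP1-002 is measured as loss of live-cell protease activity after 16 h treatment in complete culture medium. AC50 is derived from Hill-equation fits of qHTS concentration-response data.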

[26] = MultiTox-Fluor Cytotoxicity Assay - LYMP1-003 - Live Cells (AID 962);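 further: 0% = DMSO only and full loss = 92 µM tetraoctylammonium bromide; cytotoxic hits lower the live-cell protease signal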
How it was run: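 Cells plated at 2500 per well and incubated 5 hr; compounds added and incubated 16 hr at 37 C; MultiTox-Fluor reagent added for 60 min at room temperature; fluorescence of liberated AFC measured at 405/510 nm.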

[27] = Cell Viability - LYMP1-003 - Assay at 24 hr (AID 963);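 further: plate controls were DMSO only for no effect and tetraoctylammonium bromide positive control for full effect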
How it was run: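 Acute toxicity in LYMP1-003 lymphoblastoid cells: 24 hr compound treatment at 37 C, ATP measured with CellTiter-Glo after 30 min at room temperature. AC50 derived by fitting the Hill equation to qHTS titrations.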

[28] = Cell Viability - LYMP1-003 - Assay at 40 hr (AID 964); further: on the % scale 0 is the no-effect control and ±100 the full control effect; nearly all actives have a fitted effect of over 60% in size
How it was run: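 This qHTS cytotoxicity screen treats human lymphoblastoid cells (LYMP1-003) with compounds for 40 hr and quantifies cellular ATP via luciferase luminescence.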

[29] = Cell Viability - LYMP2-003 (AID 965);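 further: cells exposed to compounds for 24 h before reading; 0% = DMSO only and full effect = 92 µM tetraoctylammonium bromide; nearly all actives have a fitted effect of over 50% in size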
How it was run: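 Human lymphoblastoid LYMP2-003 cells, 2500/well, exposed to compounds for 24 h at 37 C in complete medium. Viability read as intracellular ATP by CellTiter-Glo luminescence; AC50 from Hill-equation fits of qHTS concentration-response data.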

[30] = Cell Viability - LYMP2-004 (AID 966);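 further: plate controls were DMSO only for no effect and tetraoctylammonium bromide control for full effect; nearly all actives have a fitted effect of over 65% in size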
How it was run: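 Acute toxicity is scored as a concentration-dependent drop in intracellular ATP, quantified by luciferase luminescence, in human lymphoblastoid cells exposed to compound for 24 hr. AC50 derives from Hill-equation modelling.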

[31] = Cell Viability - LYMP2-005 (AID 967);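 further: plate controls were DMSO only for no effect and 92 µM tetraoctylammonium bromide control for full effect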
How it was run: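 Human lymphoblastoid LYMP2-005 cells, 2,500 per well in complete medium, rested 5 h at 37C then compound-treated 24 h at 37C. Intracellular ATP read by CellTiter-Glo luminescence after 30 min at room temperature; AC50 from Hill-equation fits of concentration-response data.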

[32] = Cell Viability - LYMP2-009 (AID 968);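 further: 0% = DMSO alone and the full-kill end = tetraoctylammonium bromide at 92 µM; nearly all actives have a fitted effect of over 55% in size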
[33] = Cell Viability - LYMP2-011 (AID 969);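 further: 0% = DMSO only and full inhibition = 92 µM tetraoctylammonium bromide; nearly all actives have a fitted effect of over 60% in size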
How it was run: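 Acute toxicity is scored as a concentration-dependent drop in intracellular ATP of a human lymphoblastoid line after 24 hr treatment. Values are AC50s modeled with the Hill equation.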

[34] = Cell Viability - LYMP2-013 (AID 970);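 further: 0% = DMSO only and full inhibition = tetraoctylammonium bromide control; nearly all actives have a fitted effect of over 55% in size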
How it was run: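 Acute toxicity was measured in human lymphoblastoid cells (2500/well) exposed to compound titrations for 24 hr, with ATP luminescence (CellTiter-Glo) as read-out and AC50 fitted by Hill equation.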

[35] = Cell Viability - LYMP2-015 (AID 971);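 further: 0% = DMSO only and full effect = 92 µM tetraoctylammonium bromide; nearly all actives have a fitted effect of over 55% in size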
How it was run: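 Acute toxicity was scored as a concentration-dependent drop in intracellular ATP in lymphoblastoid cells after 24 hr compound exposure in complete medium. Detection used CellTiter-Glo luciferase luminescence.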

[36] = Cell Viability - LYMP2-017 (AID 972); further: on the % scale 0 is the no-effect control and ±100 the full control effect; nearly all actives have a fitted effect of over 55% in size
How it was run: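 Steps: plate 2500 lymphoblastoid cells per well; incubate 5 hr at 37 C; add compound across a concentration series and incubate 24 hr at 37 C; add CellTiter-Glo and read luminescence after 30 min at room temperature; fit Hill curves for AC50.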

[37] = Cell Viability - LYMP2-021 (AID 974)
How it was run: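 Concentration-response cytotoxicity in a human lymphoblastoid line: 24 hr treatment at 37 C in complete culture medium, tetraoctylammonium bromide as positive control, luminescent ATP quantitation as viability measure.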

[38] = Cell Viability - LYMP2-023 (AID 975)
How it was run: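 Concentration-dependent drop in intracellular ATP measures acute cytotoxicity in a human lymphoblastoid line treated for 24 hours in complete culture medium. AC50 values are taken from Hill-equation fits of qHTS data.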

[39] = Cell Viability - LYMP2-025 (AID 976)
How it was run: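 In qHTS format, LYMP2-025 lymphoblastoid cells in complete culture medium received compound for 24 hr; ATP-based CellTiter-Glo signal gave viability, with AC50 derived by Hill equation.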

c1ccc(Nc2ccc3ccccc3c2)cc1
inactive: Potency [1] > 92 µM | Potency [2] > 92 µM | Potency [3] > 92 µM | Potency [4] > 92 µM | outcome [5] | activity change, negative = cytotoxicity [6] -27% | outcome [7] | outcome [8] | outcome [9] | outcome [10] | outcome [11] | outcome [12] | outcome [13] | outcome [14] | outcome [15] | outcome [16] | outcome [17] | outcome [18] | outcome [19] | Potency [20] | outcome [21] | Potency [22] | outcome [23] | outcome [24] | outcome [25] | outcome [26] | outcome [27] | Potency [28] | outcome [29] | outcome [30] | outcome [31] | outcome [32] | outcome [33] | outcome [34] | outcome [35] | outcome [36] | outcome [37] | outcome [38] | outcome [39]
